Screening data (PubChem BioAssay)
p53ts 39C kill = qHTS Screen for Compounds that Selectively Target Cancer Cells with p53 Mutations: Cytotoxicity of p53ts Cells at the Nonpermissive Temperature | H1299-p53A138V viability at 39C, ATP luminescence, 24 h | Potency, µM (highest dose often 46.1 µM), for the others: at the top dose activity change, negative = cell killing, usual class: cytotoxic | 130,000 compounds, 1.5% hits | AID 902, 2007; note: nearly all actives have a fitted effect of over 55% in size
p53ts 32C kill = qHTS Screen for Compounds that Selectively Target Cancer Cells with p53 Mutations: Cytotoxicity of p53ts Cells at the Permissive Temperature; Potency, µM (titrated, usually from 46.1 µM), inactives show at the top dose activity change, negative = cytotoxicity, most hits filed as cytotoxic; 130,000 compounds, 0.93% hits; H1299-p53A138V at 32C, ATP luminescence viability, 24 h;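 note: 0% = DMSO and -100% = full killing by reference compound; nearly all actives have a fitted effect of over 55% in size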
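ATP-content luminescence (ATPlite) read-out after 24 h compound exposure at 32C in H1299-p53A138V cells (600/well). Tested up to 46 uM. Normalized to DMSO (0%) and 100 uM tamoxifen (100% killing); Hill-fit AC50.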
ALOX12 inhib = qHTS Assay for Inhibitors of 12-hLO (12-human lipoxygenase); 150,000 compounds, 0.12% hits; Potency, µM (doses to about 57.1 µM), without a hit: top-dose activity change, negative = inhibition, actives largely listed as inhibitors; Polyunsaturated fatty acid lipoxygenase ALOX12 (Homo sapiens), P18054; purified 12-hLO, xylenol orange hydroperoxide absorbance; AID 1452, 2008; note: nearly all actives have a fitted effect of over 55% in size
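Hydroperoxide output read as Fe(III)-xylenol orange absorbance, 573-to-405 nm ratio, after 30 min reaction with 40 uM arachidonic acid. Enzyme: 150 nM purified human 12hLO, 15 min compound preincubation; 25 mM Hepes pH 7.0, room temperature.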
HPGD block = qHTS Assay for Inhibitors of HPGD (15-Hydroxyprostaglandin Dehydrogenase); purified HPGD, NADH fluorescence kinetic, PGE2 substrate; Potency, µM, without a hit: at the highest dose activity change, negative = inhibition, actives largely listed as inhibitors; 150,000 compounds, 4.3% hits; AID 894, 2007; active = well fitted inhibition curve with a large enough effect, not every such curve was filed as active; inconclusive = small, poorly fitted or top-dose-only effect, or another doubt; inactive = no such curve, though single readings can be large or run the other way
Target sequence (P15428 whole entry, looked up): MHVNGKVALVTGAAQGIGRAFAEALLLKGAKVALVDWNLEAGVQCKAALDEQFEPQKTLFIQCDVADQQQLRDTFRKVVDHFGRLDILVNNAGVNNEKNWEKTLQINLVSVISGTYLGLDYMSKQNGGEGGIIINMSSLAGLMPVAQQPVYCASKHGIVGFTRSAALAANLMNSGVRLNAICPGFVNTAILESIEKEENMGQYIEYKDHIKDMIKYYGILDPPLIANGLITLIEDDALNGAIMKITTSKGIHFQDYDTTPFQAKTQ
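NADH formation kinetics: reaction with 30 uM PGE2 and 1 mM NAD+ (final), 20 nM enzyme, Tris-HCl pH 8 with Tween 20, after 15 min compound preincubation at room temperature. Fluorescence change, last versus first of five reads.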
Numbers without * were called inactive; ? = inconclusive; · = not tested or not shown; ! = a repeat was not active; [ ] = dose if it differs, or a comment. An excerpt weighted towards active compounds, which were near 4.4% of everything screened. Unless noted, calls come from the whole dose curve; as a rule, active = well fitted curve in the direction sought with a large enough effect; inconclusive = small, poorly fitted or top-dose-only effect, or another doubt; inactive = no such curve, though single readings can be large; an effect the other way counts as inactive or inconclusive. Unless noted, % is set by controls: 0 for no effect and ±100 for the full control effect; potency is the fitted concentration of half-maximal effect.

SMILES	p53ts 39C kill	p53ts 32C kill	ALOX12 inhib	HPGD block
CCn1cc(S(=O)(=O)c2cc(C)cc(C)c2)c(=O)c2cc(F)c(N3CCCC3)cc21	·	-7%	·	·
O=C(O)c1cccc(Cl)c1Cl	1%	-21%[1.84 µM]	4%	-9%
CCOc1ccccc1NC(=O)CN(C)S(=O)(=O)c1ccc(C(=O)N2CCOCC2)s1	5%	-3%	·	·
CC(C)CNC(=S)NNC(=O)c1csc2c1CCCC2	·	·	-2%	-3%
CSc1nc(N)nc(SCC(=O)Nc2ccc(Cl)cc2)c1C#N	·	·	-7%	?
O=S(=O)(NCc1ccccc1)c1ccc2[nH]c3c(c2c1)CCCCC3	32µM*	4%	·	·
CC1=C(c2ccc(C)c(C)c2)S(=O)(=O)N(Cc2ccc(C(=O)NCc3ccccc3F)cc2)C1=O	-7%	13%	·	·
O=c1cc(-c2ccccc2Cl)oc2c(NS(=O)(=O)c3cc(Cl)cc(Cl)c3O)ccc(O)c12	·	·	0.28µM*	4.5µM*
COc1cccc(NC(=O)c2ccc(CN3CCOCC3)cc2)c1	10µM*	13µM*	5%	-2%
O=C(CSc1ncn[nH]1)c1ccco1	5%	4%	-5%	25µM*
CCCN1CCN(CC2=C(C(=O)OCC)C(c3ccc(Cl)cc3)NC(=O)N2)CC1 (stereo not drawn)	27%	4%	·	·
Cc1ccc(CN2CCC(CNC(=O)c3cc4ccc5cccnc5c4[nH]3)CC2)cc1	13µM*	?	·	·
CC1(C)Cc2c(c(-c3ccccc3)[nH]c(=O)c2C#N)CS1	·	·	-4%	?
Cc1nc(-c2cccc(S(=O)(=O)N3CCOCC3)c2)cs1	0%	7%	0%	25µM*
O=C(c1ccc(OCCN2CCCCC2)cc1)c1c(-c2ccc(O)cc2)sc2cc(O)ccc12	25µM*!	20µM*!	-8%[0.00818 µM]	-28%
CCN(CC)C(=O)Cn1c(=O)n(-c2ccc(OC)cc2OC)c(=O)c2c(C)c(C(=O)N(CC)CC)sc21	-22%	8%	·	·
Cc1nnc(SCc2ccc(Cl)cc2Cl)[nH]c1=O	-13%	-7%	3%	16µM*
COc1ccc(N2CCN(C(=O)c3cc(S(=O)(=O)N4CCC(C)CC4)cn3C)CC2)cc1	-23%	-10%	·	·
O=C(Nc1ccc(Cl)cc1)C1CCN(c2nc3ccccc3n3cccc23)CC1	?	-4%	·	·
COc1cc(-c2nc3cnccn3c2Nc2ccc3c(c2)OCCO3)ccc1O	-18%	-17%	1%	22µM*
COc1ccc(Nc2nc3c(S(=O)(=O)c4ccc(C)cc4)nnn3c3ccsc23)cc1Cl	-18%	-6%	·	·
O=C(Nc1ccc(N2CCN(C(=O)c3ccccc3)CC2)c(Cl)c1)c1ccc(Br)o1	·	·	-1%	?
CC(OC(=O)c1nn(C)c(=O)c2ccccc12)C(=O)NCc1ccc2c(c1)OCO2 (stereo not drawn)	2%	6%	-11%	20µM*
O=C(CC1CCCCC1)NC1CCCC1	1%	3%	1%	18µM*
c1ccc(C[n+]2cccc3c4ccccc4ccc32)cc1	·	·	9%	?
SMILES	p53ts 39C kill	p53ts 32C kill	ALOX12 inhib	HPGD block
COc1cccc(CC(=O)NCC2COc3ccccc3O2)c1OC (stereo not drawn)	-9%	20%	-5%	-7%
Cc1cccc(-c2n[nH]c(=S)n2/N=C/c2ccc(C)s2)c1	·	·	-1%	4µM*
COc1ccccc1C(=O)Oc1c(Sc2ccccc2)c(C)nn1-c1ccccc1	-22%	16µM*	·	·
CCOc1ccc(C2C(C#N)=C(N)SC(N)=C2C#N)cc1OCC	18%	21%	-21%	22µM*
Cn1cc(C(=O)c2ccccc2)cc1-c1nc2ccccc2n1C	-7%	3%	8%	?
CCCOc1c(Cl)cc(/C=N/O)cc1OCC	·	·	-19%	25µM*
Cc1cc(N2CCN(C)CC2)nc2ccc(NC(=O)Nc3ccccc3Cl)cc12	13µM*	10µM*	·	·
Cc1csc2nc(CSc3nc4ccccc4o3)c(Br)n12	-16%	-10%	-3%	14µM*
Cc1ccc(C2C3=C(CC(C)(C)CC3=O)NC3=C2C(=O)c2ccccc23)cc1 (stereo not drawn)	·	·	-23%	-2%
CC(=O)N1[C@H](C)C=C[C@]1(Cc1ccccc1)C(=O)NCc1ccc(C)o1	5%	14%	-9%	14µM*
O=C(CCCn1c(=O)c2ccccc2n(Cc2ccc(F)cc2Cl)c1=O)NCCc1ccc(Cl)cc1	?	-8%	·	·
O=C(NCc1ccccn1)c1ccc(Cl)s1	·	·	4%	20µM*
Cc1ccc(O)c(-c2cc(-c3ccccc3C)[nH]n2)c1	-13%	8%	-21%	22µM*
CCN(CC)C(=O)C1CCN(c2ncnc3c2cnn3-c2ccc(C)cc2C)CC1	·	·	-2%	22µM*
O=C(CN1CCNCC1)Nc1ccc(Oc2ccccc2)cc1	·	·	-3%	-1%
Cc1cc(C)c2c(=O)cc(C(=O)Nc3ccc(C)c(Cl)c3)oc2c1	-3%	4%	·	·
Cc1ccc(/C=C/C(=O)N2CCc3ccccc3C2)cc1	·	·	-3%	14µM*
O=[N+]([O-])c1ccccc1-c1cc(-c2cc(Cl)ccc2O)n[nH]1	·	·	-22%	11µM*
O=c1[nH]c(=S)[nH]nc1Cc1ccccc1	4%	-2%	-2%	28µM*
O=C(Cn1nc(N2CCN(c3ccccc3)CC2)ccc1=O)NCc1ccccc1F	-17%	6%	·	·
O=C(O)C1CC(=O)N(Cc2ccccc2)C1 (stereo not drawn)	13%	6%	4%	-1%
c1csc(-c2nc3ccccc3[nH]2)c1	-15%	-21%	0%	?
Cc1ccc(-n2c(N)c(C(=O)NCc3cccnc3)sc2=S)cc1	·	·	-5%	25µM*
CCCN(CCC)CC(O)Cn1cc(/C=C/C(=O)c2ccc(C)cc2)c2ccccc21 (stereo not drawn)	13µM*	?	·	·
COc1cc(C2CC(=O)c3c([nH]c(C(=O)OCc4ccc(C)cc4)c3C)C2)cc(OC)c1OC (stereo not drawn)	-26%	-2%	·	·
SMILES	p53ts 39C kill	p53ts 32C kill	ALOX12 inhib	HPGD block
CCc1ccccc1N1CSC2=C(C#N)C(c3ccccc3F)CC(=O)N2C1 (stereo not drawn)	0%	14%	?	5.6µM*
COc1ccc(CN(CCC(c2ccccc2)c2ccco2)C(=O)c2ccco2)cc1 (stereo not drawn)	8%	·	-10%	28µM*
CSc1nc(N)nc(SCC(=O)Nc2cccc(F)c2)c1C#N	·	·	-3%	20µM*
CCCCCNC(=O)C(=O)NCC(c1ccc2c(c1)OCO2)N1CCOCC1 (stereo not drawn)	-10%	2%	·	·
CC(=O)N1CCc2c(sc3c2c(=O)n(-c2ccccc2)c(=O)n3CC(=O)Nc2cccc(C)c2)C1	-5%	8%	·	·
O=C(Cn1ncc2c(=O)oc3ccccc3c21)Nc1cc(F)ccc1F	6.3µM*	3%	·	·
CCOc1cccc(-c2nc3cc(C)ccc3o2)c1	?	16µM*	-3%	?
